Test results reported in PubChem BioAssay AID1159580 (chemical genetic matrix, 2015).
Several values for one entry are separate records, joined by “and”; a condition that tells them apart may be missing. Identical values can stand only once. Out of some 5,500 compounds screened, about 2,000 (36%) were called active. About 18% were inconclusive and are not listed. Rule as the data show it: active = normalized growth mostly below about 0.91 (no sharp cut-off); inconclusive = no clear call, values can overlap the other calls; inactive = mostly above about 0.92. This is one part of the list.

Test: chemical genetic growth profiling, strain panel (AID 1159580);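 also: tested at 20 µM; growth read once vehicle control cultures reached saturation at 30 °C; 1 = growth at the plate median or of vehicle wells; lower values mean less growth of the strain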
Details: S. cerevisiae deletion strains, growth OD

Measured: normalized growth

COc1ccc([C@H]2COc3c(ccc(O)c3OC)C2)c(OC)c1O
inactive: locus YAL021C, strain ccr4, stronger effect = lower value 0.984 | locus YAL026C, strain drs2, stronger effect = lower value 0.975 | locus YAL030W, strain snc1, stronger effect = lower value 0.992 | locus YBL061C, strain skt5, stronger effect = lower value 0.989 | locus YBR009C, strain hhf1, stronger effect = lower value 0.976 | locus YBR021W, strain FUR4, stronger effect = lower value 1.11 | locus YBR023C, strain chs3, stronger effect = lower value 0.985 | locus YBR171W, strain sec66, stronger effect = lower value 0.969 | locus YBR229C, strain ROT2, stronger effect = lower value 0.947 | locus YBR231C, strain swc5, stronger effect = lower value 0.988 | locus YBR279W, strain paf1, stronger effect = lower value 0.984 | locus YCL011C, strain gbp2, stronger effect = lower value 0.972 | locus YCL016C, strain dcc1, stronger effect = lower value 0.989 | locus YCL029C, strain bik1, stronger effect = lower value 0.993 | locus YCL061C, strain MRC1, stronger effect = lower value 0.968 | locus YCL069W, strain vba3, stronger effect = lower value 0.988 | locus YCR088W, strain abp1, stronger effect = lower value 0.984 | locus YDL005C, strain med2, stronger effect = lower value 0.975 | locus YDL035C, strain GPR1, stronger effect = lower value 0.998 | locus YDL040C, strain nat1, stronger effect = lower value 0.991 | locus YDL074C, strain BRE1, stronger effect = lower value 1.02 | locus YDL101C, strain DUN1, stronger effect = lower value 0.978 | locus YDL185W, strain tfp1, stronger effect = lower value 0.946 | locus YDL192W, strain arf1, stronger effect = lower value 0.971 | locus YDR001C, strain nth1, stronger effect = lower value 0.986 | locus YDR069C, strain doa4, stronger effect = lower value 0.979 | locus YDR101C, strain arx1, stronger effect = lower value 0.969 | locus YDR159W, strain sac3, stronger effect = lower value 0.974 | locus YDR162C, strain NBP2, stronger effect = lower value 0.943 | locus YDR195W, strain ref2 1 | locus YDR297W, strain sur2, stronger effect = lower value 0.98 | locus YDR318W, strain mcm21, stronger effect = lower value 0.986 | locus YDR334W, strain swr1, stronger effect = lower value 0.962 | locus YDR335W, strain msn5, stronger effect = lower value 0.98 | locus YDR388W, stronger effect = lower value 0.995 | locus YDR392W, strain spt3, stronger effect = lower value 0.926 | locus YDR502C, strain sam2, stronger effect = lower value 0.977 | locus YEL003W, strain gim4, stronger effect = lower value 0.976 | locus YEL037C, strain rad23, stronger effect = lower value 0.992 | locus YEL061C, strain CIN8 (second series), stronger effect = lower value 0.973 | locus YEL061C, strain CIN8, stronger effect = lower value 0.985 | locus YER015W, strain faa2, stronger effect = lower value 0.989 | locus YER016W, strain bim1, stronger effect = lower value 0.983 | locus YER110C, stronger effect = lower value 0.962 | locus YER111C, strain swi4, stronger effect = lower value 0.983 | locus YER155C, strain BEM2 (second series), stronger effect = lower value 0.988 | locus YER155C, strain BEM2, stronger effect = lower value 1.01 | locus YER167W, strain BCK2, stronger effect = lower value 1 | locus YFR010W, strain ubp6, stronger effect = lower value 0.957 | locus YGL078C, strain dbp3, stronger effect = lower value 0.978 | locus YGL086W, strain mad1, stronger effect = lower value 0.994 | locus YGL167C, strain pmr1, stronger effect = lower value 0.981 | locus YGL173C, strain kem1, stronger effect = lower value 0.977 | locus YGL227W, strain vid30, stronger effect = lower value 0.988 | locus YGL240W, strain doc1, stronger effect = lower value 0.978 | locus YGL248W, strain PDE1, stronger effect = lower value 0.985 | locus YGL253W, strain hxk2, stronger effect = lower value 0.997 | locus YGR078C, strain PAC10, stronger effect = lower value 0.989 | locus YGR135W, strain pre9, stronger effect = lower value 0.986 | locus YGR229C, strain SMI1, stronger effect = lower value 0.987 | locus YGR252W, strain gcn5, stronger effect = lower value 1.03 | locus YHR013C, strain ard1, stronger effect = lower value 0.978 | locus YHR027C, strain rpn1, stronger effect = lower value 0.978 | locus YHR030C, strain SLT2, stronger effect = lower value 1 | locus YHR079C, strain IRE1 (second series), stronger effect = lower value 0.997 | locus YHR079C, strain IRE1, stronger effect = lower value 1.02 | locus YHR094C, strain hxt1, stronger effect = lower value 0.98 | locus YHR129C, strain ARP1, stronger effect = lower value 1.01 | locus YHR142W, strain chs7, stronger effect = lower value 0.968 | locus YHR200W, strain rpn10, stronger effect = lower value 0.967 | locus YIL066C, strain RNR3, stronger effect = lower value 0.975 | locus YIL073C, strain SPO22, stronger effect = lower value 0.924 | locus YIL125W, strain kgd1, stronger effect = lower value 0.987 | locus YIR030C, strain dcg1, stronger effect = lower value 1 | locus YJL092W, strain hpr5, stronger effect = lower value 0.977 | locus YJL095W, strain BCK1 (second series), stronger effect = lower value 0.995 | locus YJL095W, strain BCK1, stronger effect = lower value 0.98 and 1.03 | locus YJL115W, strain asf1, stronger effect = lower value 0.967 | locus YJL129C, strain trk1, stronger effect = lower value 0.977 | locus YJL134W, strain LCB3, stronger effect = lower value 0.994 | locus YJL154C, strain vps35, stronger effect = lower value 0.983 | locus YJL164C, strain tpk1, stronger effect = lower value 0.967 | locus YJL166W, strain qcr8, stronger effect = lower value 0.993 | locus YJL168C, strain set2, stronger effect = lower value 0.989 | locus YJL187C, strain SWE1 (second series), stronger effect = lower value 0.981 | locus YJL187C, strain SWE1, stronger effect = lower value 0.991 | locus YJR043C, strain POL32, stronger effect = lower value 0.987 | locus YJR066W, strain TOR1, stronger effect = lower value 1.01 | locus YJR075W, strain HOC1, stronger effect = lower value 0.969 | locus YKL009W, strain mrt4, stronger effect = lower value 0.977 | locus YKL068W, stronger effect = lower value 0.973 | locus YKL085W, strain MDH1 (second series), stronger effect = lower value 0.974 | locus YKL085W, strain MDH1, stronger effect = lower value 0.974 | locus YKL160W, strain elf1, stronger effect = lower value 0.986 | locus YKL190W, strain CNB1, stronger effect = lower value 0.991 | locus YKR001C, strain vps1, stronger effect = lower value 1 | locus YKR026C, strain gcn3, stronger effect = lower value 0.982 | locus YKR091W, strain srl3, stronger effect = lower value 0.992 | locus YLL001W, strain dnm1, stronger effect = lower value 0.978 | locus YLL026W, stronger effect = lower value 0.994 | locus YLL041C, strain sdh2, stronger effect = lower value 0.98 | locus YLR027C, strain aat2, stronger effect = lower value 1 | locus YLR039C, strain RIC1, stronger effect = lower value 0.953 | locus YLR058C, strain SHM2, stronger effect = lower value 0.98 | locus YLR102C, strain apc9, stronger effect = lower value 0.997 | locus YLR113W, strain HOG1, stronger effect = lower value 0.969 | locus YLR221C, strain rsa3, stronger effect = lower value 0.993 | locus YLR258W, strain gsy2, stronger effect = lower value 0.992 | locus YLR262C, strain YPT6 (second series), stronger effect = lower value 0.912 | locus YLR262C, strain YPT6, stronger effect = lower value 0.939 | locus YLR268W, strain sec22, stronger effect = lower value 0.99 | locus YLR320W, strain mms22, stronger effect = lower value 0.987 | locus YLR330W, strain CHS5, stronger effect = lower value 1 | locus YLR342W, strain FKS1 (second series), stronger effect = lower value 1.05 | locus YLR342W, strain FKS1, stronger effect = lower value 0.989 | locus YLR357W, strain rsc2, stronger effect = lower value 0.978 | locus YLR370C, strain arc18, stronger effect = lower value 0.977 | locus YLR371W, strain rom2, stronger effect = lower value 0.994 | locus YLR384C, strain iki3, stronger effect = lower value 0.995 | locus YLR418C, strain cdc73, stronger effect = lower value 1 | locus YML016C, strain PPZ1, stronger effect = lower value 0.995 | locus YML032C, strain rad52, stronger effect = lower value 0.993 | locus YML120C, strain ndi1, stronger effect = lower value 0.979 | locus YML124C, strain tub3, stronger effect = lower value 0.974 | locus YMR058W, strain fet3, stronger effect = lower value 0.97 | locus YMR078C, strain ctf18, stronger effect = lower value 0.99 | locus YMR125W, strain sto1, stronger effect = lower value 0.979 | locus YMR129W, stronger effect = lower value 0.977 | locus YMR205C, strain PFK2, stronger effect = lower value 0.978 | locus YMR223W, strain ubp8, stronger effect = lower value 0.972 | locus YMR231W, strain pep5, stronger effect = lower value 0.996 | locus YMR307W, strain GAS1, stronger effect = lower value 1.09 | locus YNL067W, strain RPL9B, stronger effect = lower value 0.996 | locus YNL071W, strain lat1, stronger effect = lower value 0.982 | locus YNL183C, strain NPR1, stronger effect = lower value 0.974 | locus YNL209W, strain ssb2, stronger effect = lower value 0.987 | locus YNL233W, strain BNI4, stronger effect = lower value 0.996 | locus YNL248C, strain rpa49, stronger effect = lower value 0.977 | locus YNL250W, strain rad50, stronger effect = lower value 0.968 | locus YNL271C, strain bni1, stronger effect = lower value 0.979 | locus YNL298W, strain CLA4, stronger effect = lower value 0.975 | locus YNL307C, strain MCK1, stronger effect = lower value 0.986 | locus YNL322C, strain KRE1 (second series), stronger effect = lower value 0.991 | locus YNR049C, strain mso1, stronger effect = lower value 0.995 | locus YNR052C, strain pop2, stronger effect = lower value 0.996 | locus YOL006C, strain TOP1, stronger effect = lower value 1.1 | locus YOL012C, strain htz1 0.955 | locus YOL147C, strain pex11, stronger effect = lower value 0.995 | locus YOR001W, strain rrp6, stronger effect = lower value 0.986 | locus YOR061W, strain CKA2, stronger effect = lower value 0.966 | locus YOR069W, strain VPS5, stronger effect = lower value 0.999 | locus YOR070C, strain gyp1, stronger effect = lower value 0.988 | locus YOR080W, strain dia2, stronger effect = lower value 0.988 | locus YOR083W, strain WHI5, stronger effect = lower value 0.985 | locus YOR106W, strain vam3, stronger effect = lower value 0.976 | locus YOR136W, strain idh2, stronger effect = lower value 0.978 | locus YOR144C, strain elg1, stronger effect = lower value 0.983 | locus YOR184W, strain ser1, stronger effect = lower value 0.956 | locus YOR231W, strain MKK1, stronger effect = lower value 1.03 | locus YOR265W, strain rbl2, stronger effect = lower value 0.994 | locus YOR270C, strain vph1, stronger effect = lower value 0.933 | locus YOR290C, strain snf2, stronger effect = lower value 0.966 | locus YOR316C, strain cot1, stronger effect = lower value 0.981 | locus YPL051W, strain arl3, stronger effect = lower value 0.995 | locus YPL055C, strain LGE1, stronger effect = lower value 1.01 | locus YPL078C, strain atp4, stronger effect = lower value 0.986 | locus YPL106C, strain sse1, stronger effect = lower value 0.989 | locus YPL240C, strain hsp82, stronger effect = lower value 0.963 | locus YPL241C, strain CIN2, stronger effect = lower value 0.958 | locus YPL256C, strain CLN2, stronger effect = lower value 1.03 | locus YPR119W, strain clb2, stronger effect = lower value 0.978 | locus YPR141C, strain kar3, stronger effect = lower value 0.979 | locus YPR163C, strain tif3, stronger effect = lower value 0.981 | locus YPR167C, strain met16, stronger effect = lower value 1 | strain wtn01, stronger effect = lower value 0.981
active: locus YDR137W, strain rgp1, stronger effect = lower value 0.828
